High-throughput results as filed in PubChem.
HT1080-NT tox = kills 2HG-producing HT-1080-NT fibrosarcoma cells; 1.6% of 360,000 active; Potency, µM (highest dose often 46.1 µM), for inactives: at the top dose activity, negative = less viability, most hits filed as cytotoxic; HT-1080-NT fibrosarcoma viability, CellTiter-Glo ATP luminescence, 48 h;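 note: NT is the 2HG producing partner of a matched IDH1 knockdown line; 0% = DMSO-treated cells and -100% = media-only wells without cells; nearly all actives have a fitted effect of over 55% in size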
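Luminescent CellTiter-Glo readout after 48 hours of compound exposure at 37 degrees C defined viability of HT-1080-NT cells. Activity was normalized to DMSO wells and cell-free media wells; concentration-response curves were fitted and assigned curve classes.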
KB-V1 cytotox = kills drug-selected multidrug resistant KB-V1 cells | AID 1347076 | 3.4% of 400,000 active | KB-V1 MDR cells viability, CellTiter-Glo, 72 h | Potency, µM (doses to about 46.1 µM), hits mostly cytotoxic; note: % is set by controls: 0 for no effect and ±100 for the full control effect; nearly all actives have a fitted effect of over 60% in size
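KB-V1 MDR subline cells in DMEM (phenol-red free, 10% FBS) exposed to compounds in qHTS concentration series for 72 h at 37 degrees C. Viability read by CellTiter-Glo luminescence; concentration-effect curves fitted after normalization and correction.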
SW480 rereplic = inducers of DNA re-replication in SW480 colon cancer cells | SW480 DNA re-replication, Hoechst DNA content imaging, 48 h | Potency, µM (series often up to 46.1 µM), inactives show top-dose re-replication activation, usual class: activators | 1.8% of 340,000 active; note: % of control where 0% means no effect; nearly all actives have a fitted effect of over 55% in size
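Per well, 250 cells were exposed to pinned compound for 48 hr. Nuclear DNA was visualised with Hoechst (40 min, 37 C) and total object intensity recorded by fluorescence scanning.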
KB-3-1 cytotox = KB-3-1 parental cell cytotoxicity; AID 1347075; KB-3-1 viability, CellTiter-Glo ATP luminescence, 72 h; 1.4% of 400,000 active; Potency, µM (doses to about 46.1 µM), actives largely listed as cytotoxic; note: % is set by controls: 0 for no effect and ±100 for the full control effect; nearly all actives have a fitted effect of over 60% in size
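KB-3-1 cells, DMEM (no phenol red) + 10% FBS; compound by pin transfer, 72 h, 37 °C. Readout: CellTiter-Glo luminescence after 10 min. Data normalized, curve-fitted.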
HT1080 IDH1KD tx = toxicity to HT-1080 IDH1 knockdown cells (counter line); 2% of 360,000 active; AID 686971; HT-1080 IDH1 knockdown viability, ATP luminescence, 48 h; Potency, µM (titrated, usually from 46.1 µM), inactives show at the top dose activity, negative = toxicity, most hits filed as cytotoxic;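 note: 0% = DMSO wells and -100% = cell-free medium wells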
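% activity derives from luminescence (CellTiter-Glo), normalised to DMSO and no-cell wells. HT-1080-IDH1KD cells, 750/well, had 48 h compound exposure at 37 °C.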
MCF10A rereplic = inducers of DNA re-replication in MCF 10A breast cells; MCF 10A DNA re-replication, Hoechst nuclear intensity, 48 h; 2.9% of 350,000 active; Potency, µM (doses to about 46.1 µM), inactives show at the top dose activity, positive = re-replication, usual class: activators; AID 624296; note: % of control where 0% means no effect; nearly all actives have a fitted effect of over 50% in size
The depositor's hits bear a star; i = inactive; ? = inconclusive; . = no result shown; [ ] = remark or other dose. This is a sample that favours compounds with a hit; in the whole collection about 7.9% have one here. Calls come from the whole dose curve; as a rule, active = well fitted curve in the direction sought with a large enough effect; inconclusive = small, poorly fitted or top-dose-only effect, or another doubt; inactive = no such curve, though single readings can be large; an effect the other way counts as inactive or inconclusive. Potency is the fitted concentration of half-maximal effect.

SMILES	HT1080-NT tox	KB-V1 cytotox	SW480 rereplic	KB-3-1 cytotox	HT1080 IDH1KD tx	MCF10A rereplic
CCOC(=O)c1c2ccc(OCC(=O)NN)cc2n2ccccc12	-28.1%	i	-10.6%	?	?	16.4µM*
COc1cc(OC)c(OC)cc1/C=C/c1nc2cc3ccccc3cc2c(=O)n1-c1ccc(Cl)cc1	.	?	.	i	.	.
Cc1cccc(NC(=O)c2nc[nH]c2C(=O)NCCCCCNC(=O)OC(C)(C)C)c1	25.9µM*	?	?	?	?	-3.4%
CCOC(=O)c1c(C)[nH]c(C2=NNC(=Nc3cccc(Cl)c3)SC2)c1C	.	.	20.6µM*	.	.	6.51µM*
CCOc1ccccc1NC(=O)c1ccccc1-c1ccccc1	-3.4%	i	?	i	2.3%	10.4%
COc1ccc(C(=O)C2CCCN(C(=O)C3=CCCC3)C2)cc1OC (configuration not stated)	1.3%	i	-4.1%	i	-6.0%	-5.1%
Cc1cc(=O)c2c([nH]1)c(C)cc1[nH]c(C)c(C)c12	-0.2%	i	9.2µM*	?	0.2%	7.7%
Cc1nc2c3cc(F)ccc3n(Cc3ccccc3F)c2s1	20.6µM*	?	?	?	18.4µM*	104.7%
COc1cc(OC)c(OC)cc1CNC(=O)c1ccc(S(=O)(=O)N2CCCCC2)cc1	-1.6%	7.31µM*	2.9%	i	-5.5%	1.3%
COC(=O)C(NNc1ccc(F)cc1)(NC(=O)c1ccccc1)C(F)(F)F (configuration not stated)	-10.3%	18.4µM*	-5.6%	i	-18.2%	-0.5%
COc1ccc(Cc2nnc(NC(C)=O)s2)cc1	-1.1%	i	-16.9%	i	1.1%	13.5%
CN(C)S(=O)(=O)c1cccc(NC(=O)/C=C/c2ccccc2[N+](=O)[O-])c1	3.5%	i	7.8%	i	8.2%	-9.4%
O=C(Nc1cccc(S(=O)(=O)Nc2ccccc2F)c1)c1ccc2ccccc2n1	-2.9%	i	-1.3%	i	-9.1%	11.3%
Cc1ccccc1NC(=O)Cc1nc(COC(=O)c2ccc(S(C)(=O)=O)c([N+](=O)[O-])c2)cs1	?	i	13.5%	?	16.4µM*	3.66µM*
COc1ccc(-c2[nH]ncc2CN2CCC(OCc3ccccc3)CC2)c(F)c1	-4.6%	?	-11.8%	i	-1.9%	5.0%
COc1cccc(C(=O)Nc2nnc(S(=O)(=O)N(C)Cc3ccccc3)s2)c1	-14.9%	i	11.6µM*	i	-13.8%	3.4%
COC(=O)c1ccccc1-c1ccc(/C=N/NC(N)=O)o1	2.8%	5.17µM*	-18.2%	14.6µM*	-0.9%	-4.2%
CC(=O)N1CCc2c(sc(NC(=O)Cc3ccc(F)cc3)c2C#N)C1	1.5%	i	-10.8%	i	0.0%	13.4%
CN(C)CCCOC(=O)N1c2ccccc2C=Cc2ccccc21	-14.3%	i	1.4%	25.9µM*	-10.2%	-7.9%
Clc1ccc(OCCOCCN2CCc3ccccc3C2)c(Cl)c1	23.1µM*	i	1.4%	i	23.1µM*	?
Cc1cc(SCC#N)n2nc(C)c(-c3ccc(Cl)cc3)c2n1	?	i	1.2%	i	8.91µM*	-6.7%
Cc1ccc(S(=O)(=O)NCCCNC(=O)c2ccccc2)cc1	9.8%	18.4µM*	-3.9%	i	1.8%	-0.7%
C#CC[N+](C)(C)CCCCCCCCC	?	i	?	5.8µM*	?	9.2µM*
CC(C)C(NC(=O)c1ccccc1)C(=O)NCc1ccccn1 (configuration not stated)	10.9%	i	1.4%	i	-1.8%	-14.9%
CC1=C(C)/C(=N\OS(=O)(=O)c2ccc(C)cc2)C=CC1=O	13µM*	?	5.17µM*	?	6.51µM*	?
SMILES	HT1080-NT tox	KB-V1 cytotox	SW480 rereplic	KB-3-1 cytotox	HT1080 IDH1KD tx	MCF10A rereplic
CCC(=O)Nc1nonc1-c1nc2ccccc2n1Cc1cccc2ccccc12	?	?	7.31µM*	0.92µM*	0.731µM*	0.366µM*
Cc1ccc(-n2ncc3c(SCc4cccc(C)c4)ncnc32)cc1	?	i	-0.6%	i	?	1.3%
COC(=O)CNc1nc(C2CC2)nc2c1nnn2Cc1ccccc1Cl	-2.6%	i	-12.3%	i	11.9%	27.0%
Cc1cc(Cl)ccc1OCC(=O)Nc1ccncc1	?	?	-21.8%	i	-10.5%	16.4µM*
CC(=O)CC(C)(C)S(=O)(=O)c1ccc(Oc2ccc(S(=O)(=O)C(C)(C)CC(C)=O)cc2)cc1	7.3%	?	-6.5%	i	14.0%	0.6%
CCOC(=O)c1c(C)[nH]c(C)c1S(=O)(=O)NCc1ccccc1C	-15.6%	i	-2.5%	i	-0.2%	?
O=C(Nc1cccc(OC(F)(F)F)c1)C1Cc2c(-c3ccc4c(c3)OCO4)ccnc2O1 (configuration not stated)	?	i	.	i	23.1µM*	.
CCOc1ccc(CCNC(=O)CSc2nnnn2C)cc1OCC	14.6%	i	1.0%	i	16.9%	-7.6%
NC(=O)C(F)(F)C12OC3C4C5CC(C6C5C3C61)C42 (configuration not stated)	1.7%	i	?	i	1.9%	20.6µM*
CC(=O)c1c(C)[nH]c(C(=O)OCC(=O)Nc2ccc3c(c2)OCCO3)c1C	3.3%	20.6µM*	-7.5%	?	4.6%	2.3%
Cc1cc(N2CCN(C)CC2)nc2ccc(NC(=S)N3CCCCC3)cc12	-15.0%	i	?	i	-28.7%	18.4µM*
O=C(CSc1c2c(nc3cc(Cl)ccc13)CCCC2)NCCN1CCOCC1	-1.0%	i	?	i	0.1%	?
COc1ccc(C(=O)Cn2cc[n+](C)c2)cc1	11.8%	i	-5.8%	i	3.4%	13.4%
C[N+](C)(C)CCCN1C(=O)CCCC1=O	4.5%	i	-0.9%[9.22 µM]	i	5.7%	2.7%
O=C1CC(C(=O)O)S/C(=N\N=C\c2ccc(Br)cc2)N1 (configuration not stated)	16.6%	?	-38.0%	i	-1.0%	-0.2%
CCn1c(/C=C/c2ccccc2Cl)nc2ccccc2c1=O	-4.8%	i	?	i	0.0%	16.4µM*
